# A number with no mark means an inactive call.
# Legend:
# Mel-DCC-11 = experiment: cell viability relative to DMSO control (fraction of DMSO control); higher = less cytotoxic, active = 0.5 or less; conditions: 1 µM; 120 h
# Method in brief: (§1)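 The screen used 384-well plates acoustically pre-spotted with 315 approved anti-cancer drugs from TargetMol, each at 1 µM in duplicate. Into each well went 40 µl of cells, 2500 NHEM-hTERT immortalized melanocytes or 1500 of patient-derived Mel-DCC-11 or its resistant subline Mel-DCC-11-R, and plates were kept 120 h, with the subline also tested alongside 8 µM of its selecting drug. Readout was by ATPlite 1step luminescence. Viability values were normalised to vehicle-treated controls and averaged between duplicates.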
# NHEM-hTERT = experiment: as above; conditions: 1 µM; 120 h
# Method in brief: as §1
# Mel-DCC-11-R = experiment: cell viability relative to DMSO control (fraction of DMSO control); higher = less cytotoxic, active = 0.8 or less; conditions: 1 µM, 120 h
# Method in brief: as §1
Structure (SMILES),cell viability (Mel-DCC-11),cell viability (NHEM-hTERT),cell viability (Mel-DCC-11-R; vemurafenib co-treatment 0 µM),cell viability (Mel-DCC-11-R; vemurafenib co-treatment 8 µM)
CN1CCN(c2ccc3nc(-c4c(N)c5c(F)cccc5[nH]c4=O)[nH]c3c2)CC1 [Dovitinib],1.11,0.972,1.05,1.08
CC(=O)Nc1cccc(-n2c(=O)n(C3CC3)c(=O)c3c(Nc4ccc(I)cc4F)n(C)c(=O)c(C)c32)c1 [Trametinib],0.0655 (active),0.453 (active),0.206 (active),0.165 (active)
COc1cc2nccc(Oc3ccc(NC(=O)Nc4cc(C)on4)c(Cl)c3)c2cc1OC [Tivozanib],1.13,1.09,1.08,1.08
COc1ccc2cc3[n+](cc2c1OC)CCc1cc2c(cc1-3)OCO2 [Berberine],1.36,1.1,1.05,0.918
COC(=O)N[C@@H](C)CNc1nccc(-c2cn(C(C)C)nc2-c2cc(Cl)cc(NS(C)(=O)=O)c2F)n1 [Encorafenib],0.236 (active),0.972,0.802,0.74 (active)
CC1(COc2ccc3c(c2)ncn3-c2ccc3cccc(N4CCC(N)CC4)c3n2)COC1 [Crenolanib],1.81,0.873,1.26,1.35
CS(=O)(=O)O.Cc1ccc(NC(=O)c2ccc(CN3CCN(C)CC3)cc2)cc1Nc1nccc(-c2cccnc2)n1 [Imatinib Mesylate],1.15,0.965,0.94,1.1
CNC(=O)c1ccc(N2C(=S)N(c3ccc(C#N)c(C(F)(F)F)c3)C(=O)C2(C)C)cc1F [Enzalutamide],1.15,1.11,0.889,1.09
Cc1c(C)c2c(c(C)c1O)CCC(C)(COc1ccc(CC3SC(=O)NC3=O)cc1)O2 (stereo not given) [Troglitazone],1.31,1.05,1.01,1.12
CO[C@H]1C=CO[C@@]2(C)Oc3c(C)c(O)c4c(O)c(c(/C=N/N5CCN(C)CC5)c(O)c4c3C2=O)NC(=O)/C(C)=C\C=C/[C@H](C)[C@H](O)[C@@H](C)[C@@H](O)[C@@H](C)[C@H](OC(C)=O)[C@@H]1C [Rifampicin],0.597,1.03,0.882,0.848
CC#CC(=O)N1CCC[C@H]1c1nc(-c2ccc(C(=O)Nc3ccccn3)cc2)c2c(N)nccn12 [Acalabrutinib],1.12,1,1.04,1
O=C(/C=C/c1ccc(O)cc1)c1ccc(O)cc1O [Isoliquiritigenin],1.03,0.982,0.834,1.02
C.CCN(CC)CCCC(C)Nc1ccnc2cc(Cl)ccc12.O=P(O)(O)O.O=P(O)(O)O (stereo not given) [Chloroquine diphosphate],1.06,1.27,0.913,1.1
CC(O)(P(=O)(O)O)P(=O)(O)O [Etidronate],0.821,1.15,1.12,0.981
CN(CCOc1ccc(CC2SC(=O)NC2=O)cc1)c1ccccn1.O=C(O)/C=C\C(=O)O (stereo not given) [Rosiglitazone maleate],1.17,1.06,0.97,1.12
COc1cccc2c1C(=O)c1c(O)c3c(c(O)c1C2=O)C[C@@](O)(C(=O)CO)C[C@@H]3O[C@H]1C[C@H](N)[C@H](O)[C@H](C)O1.Cl [Doxorubicin hydrochloride],0.133 (active),0.454 (active),0.166 (active),0.171 (active)
CCc1c2c(nc3ccc(OC(=O)N4CCC(N5CCCCC5)CC4)cc13)-c1cc3c(c(=O)n1C2)COC(=O)[C@]3(O)CC.Cl.O.O.O [Irinotecan hydrochloride trihydrate],1.11,0.875,1.32,0.937
CC(C)(C#N)c1cc(Cn2cncn2)cc(C(C)(C)C#N)c1 [Anastrozole],0.836,1.02,1,1.01
C[C@]12CC[C@H](O)CC1=CC[C@@H]1[C@@H]2CC[C@]2(C)C(c3cccnc3)=CC[C@@H]12 [Abiraterone],1.28,0.938,1.07,1.16
CC(/C=C/C=C(\C)C(=O)O[C@@H]1O[C@H](CO[C@@H]2O[C@H](CO)[C@@H](O)[C@H](O)[C@H]2O)[C@@H](O)[C@H](O)[C@H]1O)=C\C=C\C=C(C)\C=C\C=C(/C)C(=O)O[C@@H]1O[C@H](CO[C@@H]2O[C@H](CO)[C@@H](O)[C@H](O)[C@H]2O)[C@@H](O)[C@H](O)[C@H]1O [Crocin],1.28,1.12,0.985,1.03
